According to PubChem BioAssay AID737 (Emory University Molecular Libraries Screening Center, 2007):
Potency and affinity values are given separately. Calls of active or inactive are those of the source.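 How the source made its calls: active means fitted EC50 under 30 µM, or percent of control over 300% when no usable fit; inactive means the rest.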

Each compound was assayed against Estrogen receptor (Homo sapiens) (UniProt P03372) (assay: ERα coactivator recruitment enhancers – biochemical, TR-FRET, ERα LBD, dose response (AID 737)). Conditions: TR-FRET ER-alpha LBD / SRC-Cy5 coactivator recruitment; at 12.5 µM; stronger effect = higher value.
Estrogen receptor (Homo sapiens), sequence (P03372 whole entry, looked up, the tested form may be a part): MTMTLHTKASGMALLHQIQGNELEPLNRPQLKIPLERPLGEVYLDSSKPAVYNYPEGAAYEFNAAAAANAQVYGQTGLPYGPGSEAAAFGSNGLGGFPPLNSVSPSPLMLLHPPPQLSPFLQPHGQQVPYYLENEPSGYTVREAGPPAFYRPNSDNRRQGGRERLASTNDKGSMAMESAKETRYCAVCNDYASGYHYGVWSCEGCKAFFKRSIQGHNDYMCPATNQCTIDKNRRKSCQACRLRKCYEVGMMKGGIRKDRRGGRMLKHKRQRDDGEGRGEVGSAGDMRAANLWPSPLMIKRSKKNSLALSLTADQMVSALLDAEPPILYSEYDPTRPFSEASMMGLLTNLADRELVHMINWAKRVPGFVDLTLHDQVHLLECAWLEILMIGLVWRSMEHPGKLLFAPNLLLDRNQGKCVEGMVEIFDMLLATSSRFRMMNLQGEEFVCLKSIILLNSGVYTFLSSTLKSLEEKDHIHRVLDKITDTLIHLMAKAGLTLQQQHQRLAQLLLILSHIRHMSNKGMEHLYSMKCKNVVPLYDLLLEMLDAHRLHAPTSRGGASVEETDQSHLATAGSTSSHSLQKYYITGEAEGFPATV
`CCOC(=O)c1sc(NC(=O)c2ccc3ncsc3c2)nc1C` was tested, and the percent of control was 349% (active). In the case of `Cc1ccc(S(=O)(=O)c2nc(S(C)(=O)=O)sc2NCC2CCCO2)cc1` (stereo not drawn), the percent of control is reported as 136% (inactive). For `O=C(Nc1ccc(-c2noc(-c3cccs3)n2)cc1)c1cccnc1`, the percent of control was 208% (inactive). In the case of `CCOC(=O)c1c(NC(=O)CSc2nnc(-c3ccccc3)o2)sc(C(C)=O)c1C`, the percent of control is reported as 305% (active). In the case of `COc1ccc(-c2c(C#N)c(C)nc3c2C(=O)c2ccccc2-3)cc1`, the percent of control is reported as 239% (inactive). For `O=C(Cc1ccc(Cl)cc1)Nc1ccc2oc(-c3ccncc3)nc2c1`, the percent of control was 207% (inactive). In the case of `CCOC(=O)N1c2ccccc2C=CC1OCC` (stereo not drawn), the percent of control is reported as 152% (inactive). For `O=C(c1cc2ccccc2oc1=O)N(Cc1ccco1)Cc1cccs1`, the percent of control was 110% (inactive). `CCOC(=O)Cn1c(-c2nonc2NC(=O)c2ccccc2F)nc2ccccc21` was tested, and the percent of control was 218% (inactive). `COc1ccc(OC)c(C(=O)CSc2nnc(-c3ccc(OC)c(OC)c3)o2)c1` was tested, and the percent of control was 662% (active). For `O=C(COC(=O)C(O)c1ccccc1)c1ccc2c(c1)OCCO2` (stereo not drawn), the percent of control was 108% (inactive). With `Cc1ccc(C)n1-c1cccc(C(=O)O)c1` the percent of control was 26.6% (inactive). With `Cc1ccc(NC(=O)CSc2nnc(Cn3c(=O)sc4ccccc43)n2C)cc1Cl` the percent of control was 165% (inactive).
